What all share (set-up): species or system human, MV4-11 + K-562 + COLO205 + SK-N-BE2 + OVCAR-8
In one assay the test system is CSNK1A1. The settings on record: read-out: apparent Kd, n = 1.
For the next assay, the system named is MAPK10. Conditions: read-out: apparent Kd, n = 1.
The test system of a further assay is PIM2. The settings on record: read-out: apparent Kd, n = 1.
Another assay relates to PKN3. Conditions: read-out: apparent Kd, n = 1.
Another assay deals with TAOK1. Conditions: read-out: apparent Kd, n = 1.
A further assay deals with BMPR1A. The settings on record: read-out: apparent Kd, n = 1.
The subject of a further assay is ERBB3. The settings on record: read-out: apparent Kd; compound concentrations: 100 nM and 1000 nM (sheet 'Samples'), CATDS: 9.8413353572783496E-2; n = 1.
The test system of another assay is STK10. Conditions: read-out: apparent Kd, n = 1.
The subject of a further assay is AURKA. Conditions: read-out: apparent Kd; compound concentrations: 100 nM and 1000 nM (sheet 'Samples'), CATDS: 6.1882254370992797E-2; n = 1.
In a further assay the test system is NUAK1. The settings on record: read-out: apparent Kd, n = 1.
In a further assay the test system is ADCK3. The settings on record: read-out: apparent Kd, n = 1.
Another assay has as its system MAPK11. The settings on record: read-out: apparent Kd, n = 1.
A further assay concerns CDK4. Conditions: read-out: apparent Kd, n = 1.
The test system of the next assay is EPHB3. Conditions: read-out: apparent Kd; compound concentrations: 100 nM and 1000 nM (sheet 'Samples'), CATDS: 4.67907505867102E-2; n = 1.
Another assay has as its system CDK7. The settings on record: read-out: apparent Kd, n = 1.
The subject of the next assay is SYK. The settings on record: read-out: apparent Kd; compound concentrations: 100 nM and 1000 nM (sheet 'Samples'), CATDS: 3.0941649644307598E-2; n = 1.
For another assay, the system named is ERCC2. The settings on record: read-out: apparent Kd; compound concentrations: 100 nM and 1000 nM (sheet 'Samples'), CATDS: 0.17876672107785799; n = 1.
The subject of another assay is SIK3. Conditions: read-out: apparent Kd; compound concentrations: 100 nM and 1000 nM (sheet 'Samples'), CATDS: 2.9281323909689301E-2; n = 1.
The mark [1] stands for this setting: compound concentrations:100 nM and 1000 nM (sheet 'Samples').

Molecules are shown by their SMILES. Read-outs that look alike come from different tables or passages of the source.

Turning to `Fc1ccc(-c2c(-c3ccncc3)[nH]c3nccnc23)cc1` [RO1155697-000], the potency estimated from few doses in the assay with CSNK1A1 (setting [1]) is 0.667 µM; in the assay with MAPK10 (setting [1]), 0.869 µM; in the assay on PIM2 (setting [1]), 1.07 µM; with PKN3 (setting [1]), 0.0311 µM; in the assay on TAOK1 (setting [1]) it was 1.15 µM.
Take `Cc1cc(O)cc(C)c1/C=C/c1cncc(-c2nn[nH]n2)c1.Cl` [GW441806A]: the potency estimated from few doses in the assay on BMPR1A (compound concentrations: 100 nM and 1000 nM (sheet 'Samples'), CATDS: 4.5522705937236799E-2) was 1.37 µM; with ERBB3, 0.174 µM; in the assay with STK10 (compound concentrations: 100 nM and 1000 nM (sheet 'Samples'), CATDS: 4.0928454430712802E-2) it was 2.05 µM.
Turning to `CN1CCc2ccc(Nc3nccc(-c4c(-c5cccc(NC(=O)c6c(F)cccc6F)c5)nc5ccccn45)n3)cc2C1.Cl` [GSK1010829B], the potency estimated from few doses with TAOK1 (compound concentrations: 100 nM and 1000 nM (sheet 'Samples'), CATDS: 4.1687643746907199E-2) was 0.83 µM.
Consider `CNC(=O)c1ccccc1Nc1nc(Nc2cccc(CS(C)(=O)=O)c2)ncc1C.O=CO` [GSK1520489A], for which the potency estimated from few doses was 0.0169 µM with AURKA; 0.502 µM in the assay on MAPK10 (compound concentrations: 100 nM and 1000 nM (sheet 'Samples'), CATDS: 1.2611209241053301E-2); 0.217 µM in the assay with NUAK1 (compound concentrations: 100 nM and 1000 nM (sheet 'Samples'), CATDS: 1.6678428283329098E-2); 0.0885 µM in the assay with STK10 (compound concentrations: 100 nM and 1000 nM (sheet 'Samples'), CATDS: 2.4296695352096099E-2).
For `CC(=O)c1c(-c2ccncc2)[nH]c(-c2ccncc2)c1C` [GW493036X], the potency estimated from few doses in the assay with CSNK1A1 (compound concentrations: 100 nM and 1000 nM (sheet 'Samples'), CATDS: 4.1725323261606301E-2) is 0.874 µM; in the assay with PKN3 (setting [1]), 1.07 µM.
Turning to `Cc1ccc(-n2nc(C(C)(C)C)cc2NC(=O)Nc2ccc(OCCN3CCOCC3)cc2)cc1` [BIRB0876BS], in the assay on ADCK3 (setting [1]), the potency estimated from few doses is 0.0489 µM.
`COc1ccc(-c2nn3ncccc3c2-c2ccnc(Nc3ccc4c(c3)OCCO4)n2)cc1` [GW827106X]: the potency estimated from few doses with MAPK11 (compound concentrations: 100 nM and 1000 nM (sheet 'Samples'), CATDS: 6.1190831662216998E-2) was 0.956 µM.
As to `Cc1ccc(CC(=O)N2CCc3cc(-c4cn(C)c5ncnc(N)c45)ccc32)cc1` [GSK2634758A], the potency estimated from few doses in the assay on CDK4 (compound concentrations: 100 nM and 1000 nM (sheet 'Samples'), CATDS: 0.135917779714779) was 2.25 µM.
In the case of `COc1cc2ncn(-c3cc(OCc4sccc4Cl)c(C(N)=O)s3)c2cc1OC` [GSK448459A], in the assay on STK10 (setting [1]), the potency estimated from few doses was 0.333 µM.
Take `COc1cc2ncn(-c3cc(O[C@H](C)c4ccccc4Cl)c(C(N)=O)s3)c2cc1OC` [GSK237701A]: the potency estimated from few doses with STK10 (setting [1]) was 0.574 µM.
For `Cc1ccc(NC(=O)c2ccc(Cl)cc2)cc1-c1ccc(C(=O)Nc2ccncc2)cc1` [GSK1398467A], the potency estimated from few doses in the assay on CDK4 (compound concentrations: 100 nM and 1000 nM (sheet 'Samples'), CATDS: 0.17554209006480601) was 1.65 µM.
Regarding `Nc1c(C(=O)c2ccccc2)cnn1-c1ccc(F)cc1` [RO1151246-000], the potency estimated from few doses was 1.42 µM with MAPK11 (setting [1]) and 2.07 µM in the assay with PKN3 (setting [1]).
Regarding `Fc1cccc(COc2ccc(Nc3ncncc3C#Cc3ccccc3)cc2Cl)c1` [GW651576X], the potency estimated from few doses in the assay with EPHB3 is 2.08 µM.
With `COc1cc(F)c(F)c(F)c1C(=O)c1cnc(NC2CCN(S(C)(=O)=O)CC2)nc1N` [RO4600703-000], the potency estimated from few doses in the assay on CDK4 (setting [1]) was 1.31 µM; in the assay on CDK7 (setting [1]), 0.821 µM.
As for `Clc1ccc(-c2nn3ncccc3c2-c2ccnc(Nc3ccccc3)n2)cc1` [GW829055X], the potency estimated from few doses in the assay with CDK4 (compound concentrations: 100 nM and 1000 nM (sheet 'Samples'), CATDS: 3.2528026841687298E-2) was 1.96 µM; in the assay with CSNK1A1 (compound concentrations: 100 nM and 1000 nM (sheet 'Samples'), CATDS: 3.2884610425315097E-2), 1.9 µM; with PIM2 (compound concentrations: 100 nM and 1000 nM (sheet 'Samples'), CATDS: 3.1911296970739501E-2), 2.07 µM; with SYK, 2.27 µM.
`CCCN1CCC(Oc2cc(Nc3nc(Nc4cccc(F)c4C(N)=O)c4cc[nH]c4n3)c(OC)cc2Cl)CC1` [GSK1713088A]: the potency estimated from few doses in the assay on ADCK3 (compound concentrations: 100 nM and 1000 nM (sheet 'Samples'), CATDS: 0.349456505086152) was 0.604 µM; in the assay on CDK7 (compound concentrations: 100 nM and 1000 nM (sheet 'Samples'), CATDS: 0.191679480220071), 1.74 µM; in the assay with ERCC2, 2.04 µM.
Regarding `Fc1ccc(-c2ncn(C3CCNCC3)c2-c2ccnc(Oc3ccc4c(c3)OCO4)n2)cc1` [SB-250715], the potency estimated from few doses in the assay with CSNK1A1 (setting [1]) was 1.3 µM; in the assay on MAPK11 (setting [1]), 0.0404 µM.
`COc1cc(N2CCN(C(C)C)CC2)ccc1Nc1nc(Nc2cccc(F)c2C(=O)O)c2cc[nH]c2n1` [GSK1819799A]: the potency estimated from few doses in the assay with PIM2 (compound concentrations: 100 nM and 1000 nM (sheet 'Samples'), CATDS: 4.4865682499900299E-2) is 1.71 µM.
As to `NC(=O)c1cccnc1COc1cc(-c2ccc(N3CCOCC3)nc2)cc2ncccc12` [BI01125081], the potency estimated from few doses was 0.257 µM in the assay on ADCK3 (setting [1]), 1.37 µM in the assay with BMPR1A (setting [1]) and 1.08 µM with NUAK1 (setting [1]).
As for `Nc1ncnc2c1ncn2-c1cccc(F)c1` [SKF-97560], the potency estimated from few doses with PKN3 (compound concentrations: 100 nM and 1000 nM (sheet 'Samples'), CATDS: 8.07286972312308E-2) is 0.168 µM; in the assay on SIK3 it was 2.09 µM.
